A selection: hits, their analogues and other compounds. The true share with any hit is near 1.6%.
PABP FP inh: PABP-poly(A) binding inhibition. PABP-poly(A) RNA binding, fluorescence polarization. inhibition, % at 35 µM. 290,000 tested, 1% active. P11940. AID 2014;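 note: calls also rest on retests at 20 µM and on dose response follow-up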
eIF4H FP inh: inhibitors of RNA binding by human eIF4H; inhibition, % at 35 µM; eIF4H fluorescence polarization binding assay; AID 2012; 290,000 tested, 0.94% active; Q15056;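 note: calls also rest on retests at 20 µM and on dose response follow-up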
eIF4E-4G inh: inhibitors of eIF4E and eIF4G interaction in translation initiation; P63073+Q04637; TR-FRET eIF4E-eIF4GI(517-606) binding, 2 h; inhibition, % at 21.7 µM; 220,000 tested, 0.37% active; AID 782;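 active = inhibition above about 30%, limit read from the data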;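 note: 0% = full FRET control wells and 100% = background wells lacking eIF4GI fragment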
PERK inhibitor: human PERK inhibition, primary cell-based screen | 220,000 tested, 0.17% active | Q9NZJ5 | CHO PERK-DD fusion, SEAP luminescence translation reporter | inhibition, % at 5.6 µM;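 active = inhibition above the mean inhibition of all tested compounds plus 3 SD, set separately per screening campaign, cut at about 2.9% in these data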;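 note: PERK kinase domain activated by AP20187 dimerizer at 100 nM; 0% = DMSO with dimerizer and 100% = rapamycin at 8.4 µM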
MLLE-PAM2 inh: inhibitors of microRNA-mediated deadenylation, human PABP1 MLLE binding; P11940; GST-MLLE / FITC-PAM2 fluorescence polarization; inhibition, % at 20 µM; 360,000 tested, 0.36% active; in the data active = inhibition above about 35%, passing the limit was not always enough;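 note: plate controls were DMSO wells with GST-MLLE for no effect and wells lacking GST-MLLE protein for full effect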
Numbers without * were called inactive; u = inconclusive; x = not tested or not shown; + = active, no number; [ ] = another dose, or the depositor's remark. Unless noted, the rule behind the calls is not given here.

SMILES	PABP FP inh	eIF4H FP inh	eIF4E-4G inh	PERK inhibitor	MLLE-PAM2 inh
CC(C)OC(=O)N(C)C[C@H]1OCc2cn(nn2)CCCC(=O)N([C@H](C)CO)C[C@@H]1C	x	x	x	x	9.7
O=C(C=C1SCCS1)/C=C/c1ccco1	60.0*	89.7*	3.8	1.3	8.0
C/C(=N\Nc1ccc([N+](=O)[O-])cc1)c1cc2ccccc2o1	11.4	56.7*	3.9	-0.6	-136.0
Oc1ccc2c(c1)C1CCCC1(N1CCOCC1)O2 (stereo not drawn)	33.0	34.0	4.7	1.6	9.5
CCOC(=O)CSCC(NC(=O)OC(C)(C)C)C(=O)OCC (stereo not drawn)	1.6	5.8	6.3	0.7	12.2
CSCCC(NS(=O)(=O)c1ccc(C)cc1)C(=O)NC1CCCCCC1 (stereo not drawn)	x	x	x	x	3.8
CCOc1ccc2[nH]c(=O)c(C(c3nnnn3Cc3ccco3)N3CCC(C)CC3)cc2c1 (stereo not drawn)	2.1*	50.1*	2.1	-0.1	-30.5
COc1ccc2[nH]c(=O)c(CN(C3CCCCC3)C(c3nnnn3Cc3ccco3)C(C)C)cc2c1 (stereo not drawn)	63.9*	63.4*	4.6	0.0	-23.9
COc1ccc(S(=O)(=O)Nc2cc(Sc3ncn[nH]3)c(O)c3ccccc23)cc1	12.6	-5.3	46.2*[fluorescence artefact?]	-0.6	x
CCN(CC)S(=O)(=O)c1ccc2[nH]c(=O)cc(C(=O)NCC3CCCO3)c2c1 (stereo not drawn)	x	x	x	x	-0.2
CCn1c(SCC(=O)OC)nc2sc3c(c2c1=O)CCC3	16.7	71.8*	4.0	-0.3	-6.0
O=C(CSc1nc2c(c(=O)n1-c1ccc(F)cc1)SCC2)NCc1ccco1	8.5	2.2	-0.7	-0.8	44.7*
CCOC(=O)c1cn(-c2nc(-c3ccc(Cl)cc3)cs2)c2c(F)c(N3CC(C)OC(C)C3)c(F)cc2c1=O (stereo not drawn)	-4.9	-2.3	2.1	3.2*	x
Cc1c(C(=O)O)cccc1-c1ccc(/C=C2/NC(=O)N(c3ccccc3)C2=O)o1	10.7	9.2	-0.9	0.9	6.1
Cc1sc(NC(=O)CCl)c(C(=O)c2ccccc2)c1C	-0.4	-5.8	1.4	-0.3	36.9*
Cc1c(NC(=O)C(C)OC(=O)/C=C/c2ccco2)c(=O)n(-c2ccccc2)n1C (stereo not drawn)	2.8*	77.5*	6.3	-0.1	0.4
OCCN1CCN(C(c2cccs2)c2ccc3cccnc3c2O)CC1 (stereo not drawn)	6.4	30.1	45.7*[fluorescence artefact?]	2.5	x
Cc1sc2ncnc(SCC(=O)NC(=O)NCc3ccco3)c2c1C	47.4*	82.5*	4.2	-0.1	11.8
CCNC(=O)C1(C)CCN(C(=O)c2ccc(OC)c(OC)c2)C1 (stereo not drawn)	x	x	x	x	1.0
COc1ccc(-c2[nH]ncc2CN(C)CCN2CCOCC2)cc1F	5.4	-7.0	0.7	3.0*	15.0
COC(=O)c1ccc(NC(=S)NC2CCCCC2C)cc1 (stereo not drawn)	117.3*	+	3.8	0.5	14.1
CC(C)C(=O)Nc1c2c(nn1-c1ccc(F)cc1)CSC2	-11.5	1.4	x	x	-1.2
Cc1noc(C)c1NC(=O)N(C)C[C@H]1OCc2cn(nn2)CCCC(=O)N([C@@H](C)CO)C[C@@H]1C	x	x	x	x	-38.2
Nc1ccc2oc(-c3ccccc3Cl)cc(=O)c2c1O	5.5*	90.2*	5.1	0.2	11.9
Cc1ccc(/C=C2/NC(=O)N(Cc3ccc(Br)cc3)C2=O)o1	-6.5	13.0	12.0	0.8	16.5
SMILES	PABP FP inh	eIF4H FP inh	eIF4E-4G inh	PERK inhibitor	MLLE-PAM2 inh
Cc1cc(N=Nc2c(O)c3ccccc3[nH]c2=O)ccc1N=Nc1ccc(C(=O)N(C)C)cc1	8.6	24.9	11.4	1.4	12.6
O=C(C[n+]1ccccc1)c1ccc(NC(=O)c2ccccc2)cc1	71.8*	-4.9	19.4	0.7	-121.4
O=C(/C=C/c1ccc([N+](=O)[O-])cc1)c1ccco1	6.9	-3.9	x	x	-2.4
O=C(Nc1nnc(C23CC4CC(CC(C4)C2)C3)s1)c1ccc(N2C(=O)CCC2=O)cc1	11.0	43.7	61.5*[fluorescence artefact?]	0.7	1.4
Cc1cc(C)c(NC(=O)CSCc2c(C)noc2C)c(Cl)c1	x	x	x	x	-2.9
CCOc1ccc2nc(SCC(=O)c3ccc(Cl)s3)sc2c1	50.3*	54.9*	-3.2	-0.7	-68.7
CCN(CC)c1ccc(C=C(c2nnnn2-c2ccc(C)cc2)c2nnnn2-c2ccc(C)cc2)cc1	-20.4	53.3*	2.8	-1.2	-71.3
CC(=O)Nc1ccc(NC(=O)C2CC(=O)N(Cc3ccco3)C2)cc1 (stereo not drawn)	x	x	x	x	-46.3
COC(=O)Nc1nnc(-c2ccncc2)s1	10.7	-8.3	1.8	0.7	36.3*
NC(=O)c1nnn(-c2ccc([N+](=O)[O-])cc2)c1-c1ccccc1	-3.7	2.0	4.0	0.3	6.2
COC(=O)CNC(=O)CN1c2cccc3cccc(c23)S1(=O)=O	57.6*	u	1.6	-1.2	-6.7
Cc1cc2cc(CNC(=O)c3cccs3)ccc2n1C	18.0	8.2	3.8	-0.4	45.2*
COc1ccc(Cc2nc3ccc(C(=O)NCCc4ccncc4)cc3o2)cc1OC	7.7	6.6	x	x	9.6
O=C(COc1cc(F)ccc1[N+](=O)[O-])NCCN1C(=O)CSC1=O	x	x	x	x	-3.3
CN(C(=O)COC(=O)c1ccc(Cl)c(S(=O)(=O)NCc2ccccc2)c1)C1CCS(=O)(=O)C1 (stereo not drawn)	x	x	x	x	-2.5
O=C(O)c1ccccc1NCc1ccncc1	-8.8	-7.4	-2.8	-0.4	13.2
O=C1CSC(=S)N1c1cccnc1	6.8	4.3	-0.3	0.9	39.8*
COC(=O)C1=C(C(=O)OC)C(c2ccccc2O)c2sc(=O)[nH]c2S1 (stereo not drawn)	1.9	-3.6	-0.6	0.8	45.5*
Oc1cc2c(cc1C(c1ccc(Br)cc1)N1CCCC1)OCO2 (stereo not drawn)	-24.7	-13.6	43.6*	1.4	31.0
OC(c1ccc2c(c1)OCO2)c1ncc(-c2cccc(C(F)(F)F)c2)[nH]1 (stereo not drawn)	x	x	x	x	-14.2
Cc1ccc(N=Nc2c(O)c3ccccc3[nH]c2=O)c(S(=O)(=O)N(C)C)c1	16.5	-6.4	2.1	3.3*	x
F[B-](F)(F)c1cncc2ccccc12	x	x	x	x	18.4
O=[N+]([O-])c1ccc(CSc2ccc(S(=O)(=O)N3CCCC3)cn2)cc1	x	x	x	x	32.4
CCN(C[C@H]1N[C@@](CC)(C(=O)OC)[C@H]2C(=O)N(C)C(=O)[C@@H]12)S(=O)(=O)c1ccccc1	x	x	x	x	-4.1
Cc1cc2cc(CNC(=O)C(C)Oc3ccccc3)ccc2n1C (stereo not drawn)	24.1*	73.1	-4.1	-1.2	26.0
SMILES	PABP FP inh	eIF4H FP inh	eIF4E-4G inh	PERK inhibitor	MLLE-PAM2 inh
O=C(COC(=O)c1ccccc1NC(=O)c1ccco1)Nc1ncc(Cl)cc1Cl	12.5	2.1	-16.9	-0.5	-15.7
COc1ccc(NC(=O)COC(=O)c2cc(Cl)ccc2O)cc1S(=O)(=O)N1CCCCC1	x	x	x	x	1.5
CC(C#N)(CCc1ccccn1)CCc1ccccn1	x	x	x	x	-2.9
O=C1Nc2ccccc2C1=NN1CCCCCC1	x	x	x	x	-2.2
O=c1[nH]cc(COCC(F)CCl)c(=O)[nH]1 (stereo not drawn)	1.0	-9.7	96.8*	2.4	2.2
CCOc1cc(/C=C2\C(=N)N3N=C(C)SC3=NC2=O)ccc1OCCOc1cccc(OC)c1	-4.5	-2.8	x	x	4.7

Bioassay records (PubChem)
